Assay results as given in PubChem BioAssay AID463173 (ICCB-Longwood Screening Facility, Harvard Medical School, 2010).
Out of some 52,000 compounds screened, about 4,300 (8.3%) were called active. Only a selection was taken, and actives are over-represented in it overall. A number with no mark means an inactive call. No stated cut-off is given here; in the data, active means survival mostly below about 52% (no sharp cut-off); inactive means mostly above about 56%.

The compounds below were run on DeltatarO mutant (assay: growth inhibition of S. aureus wild type versus tarO mutant, primary screen, teichoic acid synthesis inhibitors, RN4220, OD600 (AID 463173)). Conditions: OD600, 18 h, active compounds read low, screened at 18.75 µg/mL (by protocol).

| Compound | survival |
| --- | --- |
| CCC(C)c1ccccc1OCC(=O)Nc1ccc(S(=O)(=O)Nc2cc(C)on2)cc1 (configuration not stated) | 80% |
| Cc1ccc(NC(=O)Cn2cc(C(=O)C3CC3)c3ccccc32)c(C)c1 | 90% |
| Cc1ccc(CCNC(=O)CCCn2c(=O)c3cccn3c3ccc(F)cc32)cc1 | 33% (active) |
| COc1cc(NC(=O)Cn2c(=O)oc3cc(S(=O)(=O)N4CCCCCC4)ccc32)cc(OC)c1 | 95% |
| COc1ccc(C2=C(Nc3ccc(C)c(C)c3)c3ccccc3C2=O)cc1 | 93% |
| CSc1ccccc1-c1nnc(NC(=O)c2ccc3c(c2)OCCO3)o1 | 119% |
| CC1=C(C(=O)Nc2c(C)cc(C)cc2C)C2(CCN(C(C)C)CC2)OC1=O | 112% |
| Cc1c(C(=O)Nc2ccncc2)oc2ccccc12 | 98% |
| CNC(=O)C1c2ccccc2Oc2ccccc21 | 91% |
| CN(C)C(=O)c1ccc(S(=O)(=O)NCc2ccccc2Cl)s1 | 94% |
| CC(NC(=O)CN(c1ccc(Cl)cc1Cl)S(=O)(=O)c1ccccc1)c1ccccc1 (configuration not stated) | 37% (active) |
| Cn1nnnc1SCCCNCc1ccc(-c2ccc(Br)cc2)o1 | 32% (active) |
| O=C(CN1CCSc2ccccc21)N1CCN(c2ccc(F)cc2)CC1 | 88% |
| Cn1cc(C(=O)O)c(=O)c2ccccc21 | 80% |
| CCOC(=O)CSc1ncnc2c1c(-c1ccccc1)cn2-c1ccc(OC)cc1 | 60% |
| CCc1cnc2c(c1SCc1cc(OC)cc(OC)c1)c(=O)n(C)c(=O)n2C | 75% |
| CCOc1ccc(-c2nonc2NC(=O)c2oc3cc(C)ccc3c2C)cc1OCC | 87% |
| Cc1cccc(Nc2nc3nonc3nc2Nc2cccc(C)c2C)c1C | 66% |
| CCNC(=O)c1cnc2sc(N3CCC(C)CC3)nn2c1=O | 74% |
| CCOc1ccc(CCNC(=O)CCCc2cc(-c3ccc(OCC)cc3)on2)cc1 | 92% |
| CCOc1ccc(CNC(=O)c2cnc3sc(N4CCC(C)CC4)nn3c2=O)cc1OC | 74% |
| CCOc1ccc(NS(=O)(=O)c2ccc3nc(-c4ccccc4)[nH]c3c2)cc1 | 64% |
| Cc1ccc(-c2c(CN3CCN(c4cccc(C)c4C)CC3)csc2C)cc1 | 21% (active) |
| Cn1c(C(=O)Nc2ccc(OC(F)(F)F)cc2)cc2c(=O)n3ccccc3nc21 | 55% (active) |

| Compound | survival |
| --- | --- |
| CCOc1ccc(CCNC(=O)c2c(C)oc3ncn(CC(C)C)c(=O)c23)cc1 | 72% |
| CC(C)c1ccc(OCC(=O)N(Cc2ccc(N(C)C)cc2)C2CCS(=O)(=O)C2)cc1 (configuration not stated) | 43% (active) |
| CCOc1ccc(NC(=O)CC2C(=O)N(c3cccc(C)c3)C(=O)N2Cc2cccs2)cc1 (configuration not stated) | 89% |
| O=C(Nc1ccc2oc(-c3cccc4c(Br)cccc34)nc2c1)c1ccc(Br)cc1 | 71% |
| Cc1ccc(NC(=O)Cn2c(=O)n(CC(=O)NCCc3ccccc3)c(=O)c3ccccc32)cc1C | 67% |
| O=C(COCc1cc(-c2ccc(F)cc2)on1)Nc1cc(Cl)ccc1O | 74% |
| COc1ccc(C(=O)NCC(c2cccnc2)N2CCN(c3ccccc3OC)CC2)cc1 (configuration not stated) | 77% |
| CCc1ccccc1Nc1sc(C(=O)c2ccccc2)c(N)c1S(=O)(=O)c1ccccc1 | 119% |
| CCOc1ccc(-c2cccc(NS(=O)(=O)c3ccc(Cl)s3)c2)nn1 | 92% |
| CCOc1ccccc1-c1nc(-c2ccc(-c3ccccc3)nc2OCC)no1 | 4% (active) |
| COc1ccc(-c2cc(C(F)(F)F)nc(SCC(=O)NCCc3ccccc3)n2)cc1OC | 58% |
| COc1ccc(CCNc2ncnc3onc(C)c23)c(OC)c1 | 100% |
| CCOC(=O)c1cc2c(=O)n3ccccc3nc2n(C(C)C)c1=NC(=O)C(C)(C)Oc1ccc(Cl)cc1 | 57% |
| COc1ccccc1NC(=O)C1=C(C)Nc2c(C(=O)Nc3cccc(C)c3)cnn2C1c1ccccc1Cl (configuration not stated) | -5% (active) |
| O=C(NCC(c1cccnc1)N1CCc2ccccc2C1)C(=O)Nc1ccccc1F (configuration not stated) | 75% |
| CCOC(=O)C(=O)Nc1c(C(=O)Nc2cccc(F)c2)oc2ccccc12 | 97% |
| Cc1ccc(Cn2c(SCc3ccc(C(=O)NC4CCCCC4)cc3)nc3ccncc32)cc1 | 71% |
| CCc1nn(CC(=O)NCc2ccc(C)cc2)c(=O)c2cc3occc3n12 | 105% |
| COc1ccccc1NC(=O)c1c(NC(=O)c2cccs2)sc2c1CCC(C(C)(C)C)C2 (configuration not stated) | 139% |
| O=c1[nH]c(SCc2ccc(Br)cc2)nc2c1CCCC2 | 52% |
| O=C(NCCCN1CCCCC1)c1ccc2c(c1)sc1nc(-c3ccc(F)cc3)cn12 | 53% (active) |
| CCOC(=O)c1c(-c2ccc(C)cc2)csc1NC(=O)c1cc(=O)c2ccc(C)cc2o1 | 109% |
| COc1ccc(OC)c(NC(=O)Cc2c(C)n(C(=O)c3ccc(Cl)cc3)c3ccc(OC)cc23)c1 | 74% |
